High-throughput results as filed in PubChem BioAssay.
Exocytosis inh: lytic granule exocytosis inhibition; hit rate 0.66% among 360,000; TALL-104 LAMP-1 surface exposure, flow cytometry; cells stimulated with thapsigargin and PMA; inhibition, % at 10 µM;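 active = inhibition above about 55%, limit read from the data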
IDE cell inh: inhibits human insulin-degrading enzyme in HEK cells | P14735 | hit rate 0.41% among 320,000 | FAbetaB cleavage, fluorescence polarization | AID 434962 | inhibition, % at 5.59 µM;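 active = percent inhibition above the average of all tested compounds plus 3 SD, set per screening campaign, cut at about 16% in these data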;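 note: IDE supplied by intact live HEK cells; FP after avidin binding of uncleaved biotin substrate so inhibition keeps polarization high; 0% = DMSO wells and 100% = 60 µM reference IDE inhibitor Ii1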
SKKanGAS inh: blocks kanamycin growth of S. pyogenes SKKanGAS strain | BacTiter-Glo, 6 h | inhibition, % at 7.5 µM | hit rate 1.3% among 300,000 | AID 1662;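 active = mean replicate score, as percent of positive control median, at least 50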;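 note: strain carries kanamycin resistance gene driven by streptokinase promoter and grows in 40 µg/ml kanamycin; loss of luminescence reflects streptokinase promoter inhibition or plain growth inhibition; 0% = median of DMSO wells and 100% = positive control at its reference dose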
IDE act: IDE (human) activation, cell-based | P14735 | HEK cells, FAbeta-B cleavage, fluorescence polarization; 0% vehicle, 100% cell-free pure enzyme wells | AID 493087 | activation, % at 5.96 µM | hit rate 0.073% among 340,000;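 active = activation above the mean of all tested compounds plus 3 SD, set per screening campaign, cut at about 17% in these data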
PP1 inh: counter-screen for PP5 inhibitors: inhibitors of human PP1-alpha; P62136; purified PP1alpha, OMFP fluorescence; inhibition, % at 6.7 µM; hit rate 0.9% among 320,000; AID 2235;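 active = inhibition above the mean inhibition of all tested compounds plus 3 SD, computed separately for each screening campaign, cut at about 15% in these data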
Target sequence (P62136 whole entry, looked up): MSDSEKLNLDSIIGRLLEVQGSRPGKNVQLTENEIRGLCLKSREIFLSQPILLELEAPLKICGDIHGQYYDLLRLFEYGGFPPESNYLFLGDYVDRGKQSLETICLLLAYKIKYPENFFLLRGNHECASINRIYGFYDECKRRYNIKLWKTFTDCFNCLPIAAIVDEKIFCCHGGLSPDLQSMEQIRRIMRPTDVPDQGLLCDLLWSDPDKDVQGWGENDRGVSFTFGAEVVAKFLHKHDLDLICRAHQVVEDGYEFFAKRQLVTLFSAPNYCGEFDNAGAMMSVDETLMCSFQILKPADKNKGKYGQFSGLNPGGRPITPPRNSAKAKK
PP5 inh: PP5 (human) phosphatase inhibition; purified PP5c, OMFP substrate fluorescence; inhibition, % at 6.7 µM; hit rate 0.18% among 320,000;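 active = inhibition above the campaign's mean inhibition across all tested compounds plus 3 SD, cut at about 9.5% in these data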;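 note: 0% = DMSO only and 100% = 100 µM cantharidin control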
The depositor's hits bear a star; · = no result given. A selection: hits, their analogues and other compounds. The true share with any hit is near 2.8%.

SMILES	Exocytosis inh	IDE cell inh	SKKanGAS inh	IDE act	PP1 inh	PP5 inh
CCc1ccc(/C=c2\s/c(=C\C(=O)C(C)(C)C)[nH]c2=O)cc1	2	-9	102*	3	2	-3
O=c1cc(O)c2c(=O)n(-c3ccccc3)c3ccccc3c2o1	2	-8	102*	2	2	0
NC(=O)CC(NC(=O)Cc1ccc(Br)cc1)c1ccc(NCc2ccc(F)c(F)c2)c([N+](=O)[O-])c1 (centres undefined)	-6	5	24	-2	17*	5
CCCCC(=O)Nc1ccc(C(=O)NNC(=S)NC(=O)c2cccs2)cc1	1	-8	67*	-3	9	4
O=C(Nc1ccc(N2CCCC(O)C2)cc1)c1snc2c(=O)[nH]cnc12 (centres undefined)	3	0	30	5	0	2
Cc1coc2c1C(=O)C(=O)c1c-2ccc2c1CCCC2(C)C	-2	6	42	4	2	1
Cc1ccc(C2C(C(=O)c3cccs3)=C(O)C(=O)N2c2nnc(C)s2)cc1 (centres undefined)	8	4	9	-1	-4	-2
CN(C)c1cccc(/C=C(\C#N)c2ccccc2)c1	-4	10	6	-3	4	1
C=COCCNC(=S)Nc1cccc(Cl)c1	-1	-2	-5	5	2	4
NC(=O)c1ccc(C(F)(F)F)n(Cc2ccc(F)c(F)c2)c1=O	-2	7	-13	0	3	4
C=C[C@]1(C)C[C@@H](OC(=O)CSCCN(CC)CC)[C@]2(C)C(C)CC[C@]3(CCC(=O)[C@H]32)[C@@H](C)[C@@H]1O (some centres undefined)	6	0	104*	6	-4	-2
CC(C)C[C@@H]1CN(CCCC[C@H]2CNC(=O)C(=O)N2CCC2CCCCC2)C(=O)C(=O)N1Cc1ccccc1	-2	·	·	·	·	·
Cc1ccccc1N=C1Nc2ccccc2N[C@]12C[C@H]1CCC(=O)N3CC[C@@H](C2)[C@@H]13	58*	·	·	-2	·	·
NC(=O)C1CCN(C(=O)Nc2csc3ccccc23)CC1	1	3	-7	·	-3	-1
O=C1C(=C(I)I)c2ccccc2-c2ccccc21	103*	·	·	-3	·	·
C#CCOCCOCCOCCNc1nc(N2CCOCC2)nc(N2CCN(C(=O)CCCCCCCCCCNC(=O)[C@H](CO)n3cc(CCCCCN)nn3)CC2)n1	-2	-4	·	5	4	0
O=C(NNC(=O)c1ccc(F)cc1)c1ccncc1	-1	5	-5	7	0	1
C/C(=N\NC(=O)COc1ccc(C(C)(C)C)cc1)c1ccc(-n2ccnc2)cc1	1	0	22	1	15*	4
O=S(=O)(Nc1c(S(=O)(=O)c2ccccc2)c2nc3ccccc3nc2n1C1CCCCC1)c1ccccc1	28	7	91*	1	8	2
NC(=S)NNc1ccc(Cl)c(Cl)c1	68*	9	-9	-1	-5	2
COc1ccc(CNC(=O)C2CCC(=O)N(CCCN3CCCC3=O)C2)c(OC)c1 (centres undefined)	-1	-4	-10	7	-4	-2
Fc1ccc(CO/N=C/C2=C(Cl)c3ccccc3CC2)cc1	-3	2	79*	7	-1	-1
c1ccc(-c2nnc(-c3c[nH]c4ccccc34)nc2-c2ccccc2)cc1	-17	-2	65*	4	1	3
O=C(COc1ccccc1C(=O)c1cnn(-c2ccccc2)c1)Nc1ccc2ccccc2c1	2	3	8	4	0	3
COc1cc2nc(=S)n3[nH]c(CCn4nc(C)cc4C)nc3c2cc1OC	-3	-3	51*	9	1	1
SMILES	Exocytosis inh	IDE cell inh	SKKanGAS inh	IDE act	PP1 inh	PP5 inh
O=C(Nc1ccc(-n2nncc2-c2ccco2)cc1)c1cc2ccccc2oc1=O	-3	-2	2	-7	29*	-2
CSc1cccc(-c2nnc(NC(=O)c3cccc(N4C(=O)CCC4=O)c3)o2)c1	-2	5	85*	2	2	-1
COc1cccc2c1[C@@H]1CN(CCCCn3c(=O)[nH]c4c(sc5ncc(-c6ccccc6)nc54)c3=O)C[C@@H]1CO2	21	0	·	4	17*	-3
O=C(Nc1scc(-c2ccccc2)c1C(=O)O)c1ccccc1F	4	2	13	0	-1	4
COc1ccc(C(=O)Nc2nc3ccccc3s2)c(OC)c1	3	0	53*	-1	4	1
O=C(N/N=C/c1c(Cl)cccc1Cl)c1cccc(F)c1	-1	3	0	-3	-2	4
COc1ccc2nc(C3CCCCC3)nc(C3CCCCC3)c2c1	-4	4	90*	-2	-3	0
CC(C)(C)c1ccccc1OCCCCCn1ccnc1	1	2	63*	-1	11	1
C/C(=N\NC(=S)NCc1ccccc1)c1ccc2ccccc2c1OC(F)F	4	-5	67*	2	0	0
O=C(N/N=C/c1ccc([N+](=O)[O-])o1)c1cc(-c2ccncc2)nc2ccccc12	2	0	8	1	4	1
COc1c(C)cc(Br)cc1C(=O)Nc1ccccc1N1CCN(C(=O)c2ccccc2)CC1	-1	2	38	5	-4	-1
Cc1ccc(OCCNC(=O)c2ccccc2F)cc1	-2	13	0	7	-2	1
CC(C)(C)C1N=C(c2ccc3ccccc3c2)OC1=O (centres undefined)	64*	5	·	5	-2	2
O=C(NNC(=O)c1ccccc1OCc1ccccc1Cl)c1csc(N2CCOCC2)n1	-8	9	60*	0	4	4
COc1ccc(NC(=O)c2c[nH]n3c(=O)cc(C4CCN(C(=O)OC(C)(C)C)CC4)nc23)cc1Cl	-1	0	52*	3	14	-1
O=C(CNC(=O)c1ccccc1)NCC(=O)OCC(=O)c1ccc([N+](=O)[O-])cc1	1	4	-2	-5	0	1
CC(C)COc1ccc(-c2nn(-c3ccccc3)cc2C(=O)Nc2nccs2)cc1	0	-5	96*	6	1	2
CC(=O)Nc1ccc(NC(=O)CSc2nc(=O)n(Cc3ccncc3)c3c2CCC3)cc1	1	3	-7	-3	1	-1
O=C(c1ccccc1)c1ccc(C(=O)N2CCN(c3ccccc3O)CC2)cc1	6	·	·	·	·	·
Cc1cccc(C(=O)NC(=S)NNC(=O)COc2c(C)cccc2C)c1	-10	3	107*	-8	4	0
Cc1onc(-c2ccccc2)c1-c1nnc(CN2CCN(S(=O)(=O)c3ccccc3)CC2)o1	1	1	·	-2	1	0
O=C(Nc1nnc(SCC(=O)N2CCCC2)s1)C1CC(=O)N(c2ccc(F)cc2)C1 (centres undefined)	0	7	5	-2	0	3
CC(NC(=O)CCn1ccc2cc(S(=O)(=O)N3CCCC3)ccc21)c1ccccc1 (centres undefined)	26	-1	-2	-6	1	0
